# Experimental data: ChEMBL document CHEMBL1961873, “Compounds: GSK PKIS; Assays: Nanosyn kinase panel” (2012)
# Experiments:
# [1] = biological target: Sphingosine kinase 1 (Homo sapiens) (UniProt Q9NYA1); settings: at 1 µM;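 also: mean SPHK1 inhibition value reported from the GSK PKIS kinase panel screen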
# [2] = biological target: T1, Sphingosine kinase 2 (Homo sapiens) (UniProt Q9NRA0); settings: at 0.1 µM
# T1 sequence (whole entry): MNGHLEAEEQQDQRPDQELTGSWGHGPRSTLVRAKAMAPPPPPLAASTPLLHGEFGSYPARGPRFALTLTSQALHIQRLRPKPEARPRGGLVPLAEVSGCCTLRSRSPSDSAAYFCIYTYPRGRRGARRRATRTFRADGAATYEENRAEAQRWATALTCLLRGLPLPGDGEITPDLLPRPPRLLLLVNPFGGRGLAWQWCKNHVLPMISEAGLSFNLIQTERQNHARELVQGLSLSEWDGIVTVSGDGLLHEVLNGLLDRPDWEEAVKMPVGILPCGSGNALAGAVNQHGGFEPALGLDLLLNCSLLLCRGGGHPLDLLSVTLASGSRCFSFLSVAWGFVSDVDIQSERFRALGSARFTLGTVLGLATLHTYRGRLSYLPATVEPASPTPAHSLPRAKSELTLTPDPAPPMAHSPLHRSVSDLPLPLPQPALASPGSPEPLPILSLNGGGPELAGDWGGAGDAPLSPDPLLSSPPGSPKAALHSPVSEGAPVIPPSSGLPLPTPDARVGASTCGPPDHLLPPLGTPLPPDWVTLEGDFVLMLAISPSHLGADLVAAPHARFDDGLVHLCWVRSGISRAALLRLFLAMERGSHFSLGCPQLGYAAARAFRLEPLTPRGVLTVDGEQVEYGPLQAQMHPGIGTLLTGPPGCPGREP
# [3] = biological target: T1, Sphingosine kinase 2 (Homo sapiens); settings: at 1 µM
# [4] = biological target: Casein kinase II subunit alpha (Homo sapiens) (UniProt P68400); settings: at 0.1 µM
# [5] = biological target: Casein kinase II subunit alpha (Homo sapiens) (UniProt P68400); settings: at 1 µM
# [6] = biological target: T2, Inhibitor of nuclear factor kappa-B kinase subunit alpha (Homo sapiens) (UniProt O15111); settings: at 0.1 µM
# T2 sequence (whole entry): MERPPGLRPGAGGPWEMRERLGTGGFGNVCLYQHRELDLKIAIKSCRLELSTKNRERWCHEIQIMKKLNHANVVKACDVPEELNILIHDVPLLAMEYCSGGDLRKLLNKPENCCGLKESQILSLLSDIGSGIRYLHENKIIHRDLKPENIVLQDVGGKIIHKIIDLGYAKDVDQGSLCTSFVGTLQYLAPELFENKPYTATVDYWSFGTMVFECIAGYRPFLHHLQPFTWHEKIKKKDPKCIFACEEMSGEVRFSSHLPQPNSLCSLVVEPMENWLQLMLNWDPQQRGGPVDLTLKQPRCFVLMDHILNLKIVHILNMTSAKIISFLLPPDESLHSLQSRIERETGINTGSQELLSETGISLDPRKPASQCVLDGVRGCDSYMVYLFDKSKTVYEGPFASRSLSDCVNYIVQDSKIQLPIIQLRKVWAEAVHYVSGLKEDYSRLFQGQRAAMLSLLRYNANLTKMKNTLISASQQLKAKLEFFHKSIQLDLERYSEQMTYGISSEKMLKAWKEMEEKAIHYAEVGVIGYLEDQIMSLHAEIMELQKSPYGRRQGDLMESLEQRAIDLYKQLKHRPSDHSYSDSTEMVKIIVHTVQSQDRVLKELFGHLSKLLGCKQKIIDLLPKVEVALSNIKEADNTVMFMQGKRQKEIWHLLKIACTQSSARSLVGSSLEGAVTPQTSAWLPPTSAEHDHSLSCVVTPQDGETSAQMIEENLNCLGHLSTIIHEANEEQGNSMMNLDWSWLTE
# [7] = biological target: T2, Inhibitor of nuclear factor kappa-B kinase subunit alpha (Homo sapiens); settings: at 1 µM
# [8] = biological target: T3, Inhibitor of nuclear factor kappa-B kinase subunit beta (Homo sapiens) (UniProt O14920); settings: at 0.1 µM
# T3 sequence (whole entry): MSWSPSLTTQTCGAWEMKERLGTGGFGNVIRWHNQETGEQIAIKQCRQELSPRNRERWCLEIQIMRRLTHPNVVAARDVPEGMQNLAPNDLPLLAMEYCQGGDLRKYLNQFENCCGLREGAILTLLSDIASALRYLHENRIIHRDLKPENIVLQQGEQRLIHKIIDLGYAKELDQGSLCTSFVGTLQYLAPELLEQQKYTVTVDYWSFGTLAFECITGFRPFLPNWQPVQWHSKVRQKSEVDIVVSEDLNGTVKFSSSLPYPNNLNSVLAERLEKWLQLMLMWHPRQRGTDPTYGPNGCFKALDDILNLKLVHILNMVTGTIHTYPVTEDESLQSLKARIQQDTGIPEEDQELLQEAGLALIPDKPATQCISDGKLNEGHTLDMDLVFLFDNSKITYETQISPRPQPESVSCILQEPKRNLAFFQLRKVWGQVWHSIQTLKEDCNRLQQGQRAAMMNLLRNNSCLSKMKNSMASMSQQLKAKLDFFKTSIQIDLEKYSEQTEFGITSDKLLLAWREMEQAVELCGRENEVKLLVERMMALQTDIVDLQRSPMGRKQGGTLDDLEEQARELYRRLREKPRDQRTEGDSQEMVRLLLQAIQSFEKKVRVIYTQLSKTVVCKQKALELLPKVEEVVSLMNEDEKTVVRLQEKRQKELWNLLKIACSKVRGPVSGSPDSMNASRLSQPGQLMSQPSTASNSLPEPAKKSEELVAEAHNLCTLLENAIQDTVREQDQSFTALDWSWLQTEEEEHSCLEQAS
# [9] = biological target: T3, Inhibitor of nuclear factor kappa-B kinase subunit beta (Homo sapiens); settings: at 1 µM
# [10] = biological target: T4, Inhibitor of nuclear factor kappa-B kinase subunit epsilon (Homo sapiens) (UniProt Q14164); settings: at 0.1 µM
# T4 sequence (whole entry): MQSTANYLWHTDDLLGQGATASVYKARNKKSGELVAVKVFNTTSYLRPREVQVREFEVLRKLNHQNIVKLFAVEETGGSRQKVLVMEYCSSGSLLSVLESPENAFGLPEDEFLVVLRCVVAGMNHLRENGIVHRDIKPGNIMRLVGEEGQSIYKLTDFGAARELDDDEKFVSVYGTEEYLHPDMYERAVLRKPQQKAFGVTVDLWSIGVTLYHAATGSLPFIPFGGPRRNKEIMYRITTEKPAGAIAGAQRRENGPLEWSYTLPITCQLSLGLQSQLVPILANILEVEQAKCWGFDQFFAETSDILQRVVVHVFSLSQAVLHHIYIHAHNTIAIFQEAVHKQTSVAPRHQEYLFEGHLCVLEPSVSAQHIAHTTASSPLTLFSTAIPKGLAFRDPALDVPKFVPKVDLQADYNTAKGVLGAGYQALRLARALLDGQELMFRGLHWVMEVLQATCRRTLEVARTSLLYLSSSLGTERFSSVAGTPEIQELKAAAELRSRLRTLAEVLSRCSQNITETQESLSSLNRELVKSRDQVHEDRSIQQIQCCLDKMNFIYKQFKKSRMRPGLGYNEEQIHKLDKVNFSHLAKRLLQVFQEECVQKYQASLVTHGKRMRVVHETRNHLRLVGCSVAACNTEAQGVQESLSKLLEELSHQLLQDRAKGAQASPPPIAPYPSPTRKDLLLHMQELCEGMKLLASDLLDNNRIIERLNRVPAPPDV
# [11] = biological target: T4, Inhibitor of nuclear factor kappa-B kinase subunit epsilon (Homo sapiens); settings: at 1 µM
# [12] = biological target: T5, Serine/threonine-protein kinase Nek1 (Homo sapiens) (UniProt Q96PY6); settings: at 0.1 µM
# T5 sequence (whole entry): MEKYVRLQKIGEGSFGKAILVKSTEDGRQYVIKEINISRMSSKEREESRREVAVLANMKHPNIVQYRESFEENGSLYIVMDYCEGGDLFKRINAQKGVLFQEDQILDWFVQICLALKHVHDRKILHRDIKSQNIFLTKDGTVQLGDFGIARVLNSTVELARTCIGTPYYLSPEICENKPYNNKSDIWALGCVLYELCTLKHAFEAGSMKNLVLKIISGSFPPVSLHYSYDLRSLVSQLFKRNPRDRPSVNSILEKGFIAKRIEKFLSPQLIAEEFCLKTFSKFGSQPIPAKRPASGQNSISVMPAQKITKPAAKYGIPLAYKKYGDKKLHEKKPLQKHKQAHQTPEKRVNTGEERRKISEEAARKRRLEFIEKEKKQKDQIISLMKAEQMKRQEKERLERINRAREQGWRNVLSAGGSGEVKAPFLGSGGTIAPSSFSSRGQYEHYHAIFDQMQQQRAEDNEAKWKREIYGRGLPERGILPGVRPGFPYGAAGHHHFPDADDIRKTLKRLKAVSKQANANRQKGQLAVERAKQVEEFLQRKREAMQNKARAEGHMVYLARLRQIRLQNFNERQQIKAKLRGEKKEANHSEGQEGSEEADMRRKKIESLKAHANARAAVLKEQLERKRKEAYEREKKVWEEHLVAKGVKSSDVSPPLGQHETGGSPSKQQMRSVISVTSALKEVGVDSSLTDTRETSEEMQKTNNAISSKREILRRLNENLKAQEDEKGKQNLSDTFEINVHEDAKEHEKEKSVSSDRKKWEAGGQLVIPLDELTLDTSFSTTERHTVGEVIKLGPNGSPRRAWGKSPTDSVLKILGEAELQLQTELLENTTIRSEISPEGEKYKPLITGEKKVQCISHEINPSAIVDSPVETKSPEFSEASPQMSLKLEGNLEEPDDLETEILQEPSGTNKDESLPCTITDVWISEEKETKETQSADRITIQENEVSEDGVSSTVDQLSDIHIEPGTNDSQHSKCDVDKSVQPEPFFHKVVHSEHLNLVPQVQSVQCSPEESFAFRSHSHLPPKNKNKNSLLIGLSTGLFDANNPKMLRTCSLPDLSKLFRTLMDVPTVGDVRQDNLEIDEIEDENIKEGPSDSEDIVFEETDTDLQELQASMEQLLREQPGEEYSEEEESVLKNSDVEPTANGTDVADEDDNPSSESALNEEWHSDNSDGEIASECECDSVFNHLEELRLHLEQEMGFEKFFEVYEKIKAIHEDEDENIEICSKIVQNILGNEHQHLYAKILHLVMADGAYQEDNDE
# [13] = biological target: T5, Serine/threonine-protein kinase Nek1 (Homo sapiens); settings: at 1 µM
# [14] = biological target: T6, Serine/threonine-protein kinase Nek2 (Homo sapiens) (UniProt P51955); settings: at 0.1 µM
# T6 sequence (whole entry): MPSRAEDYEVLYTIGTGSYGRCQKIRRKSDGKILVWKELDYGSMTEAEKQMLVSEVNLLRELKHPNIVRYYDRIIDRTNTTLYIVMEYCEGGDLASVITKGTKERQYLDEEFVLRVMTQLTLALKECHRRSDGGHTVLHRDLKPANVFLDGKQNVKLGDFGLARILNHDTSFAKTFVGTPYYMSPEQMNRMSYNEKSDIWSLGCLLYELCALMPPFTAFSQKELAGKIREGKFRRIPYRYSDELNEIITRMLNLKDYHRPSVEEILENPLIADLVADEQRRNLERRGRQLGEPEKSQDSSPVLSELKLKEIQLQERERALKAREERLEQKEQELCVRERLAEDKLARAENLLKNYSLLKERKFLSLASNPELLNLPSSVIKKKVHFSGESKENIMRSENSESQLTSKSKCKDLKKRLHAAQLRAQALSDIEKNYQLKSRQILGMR
# [15] = biological target: T6, Serine/threonine-protein kinase Nek2 (Homo sapiens); settings: at 1 µM
# [16] = biological target: Serine/threonine-protein kinase Nek6 (Homo sapiens) (UniProt Q9HC98); settings: at 0.1 µM
# [17] = biological target: Serine/threonine-protein kinase Nek6 (Homo sapiens) (UniProt Q9HC98); settings: at 1 µM
# [18] = biological target: Serine/threonine-protein kinase Nek7 (Homo sapiens) (UniProt Q8TDX7); settings: at 0.1 µM
# [19] = biological target: Serine/threonine-protein kinase Nek7 (Homo sapiens) (UniProt Q8TDX7); settings: at 1 µM
# [20] = biological target: T7, Serine/threonine-protein kinase Nek9 (Homo sapiens) (UniProt Q8TD19); settings: at 0.1 µM;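 also: reported value is the mean percent inhibition of NEK9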
# T7 sequence (whole entry): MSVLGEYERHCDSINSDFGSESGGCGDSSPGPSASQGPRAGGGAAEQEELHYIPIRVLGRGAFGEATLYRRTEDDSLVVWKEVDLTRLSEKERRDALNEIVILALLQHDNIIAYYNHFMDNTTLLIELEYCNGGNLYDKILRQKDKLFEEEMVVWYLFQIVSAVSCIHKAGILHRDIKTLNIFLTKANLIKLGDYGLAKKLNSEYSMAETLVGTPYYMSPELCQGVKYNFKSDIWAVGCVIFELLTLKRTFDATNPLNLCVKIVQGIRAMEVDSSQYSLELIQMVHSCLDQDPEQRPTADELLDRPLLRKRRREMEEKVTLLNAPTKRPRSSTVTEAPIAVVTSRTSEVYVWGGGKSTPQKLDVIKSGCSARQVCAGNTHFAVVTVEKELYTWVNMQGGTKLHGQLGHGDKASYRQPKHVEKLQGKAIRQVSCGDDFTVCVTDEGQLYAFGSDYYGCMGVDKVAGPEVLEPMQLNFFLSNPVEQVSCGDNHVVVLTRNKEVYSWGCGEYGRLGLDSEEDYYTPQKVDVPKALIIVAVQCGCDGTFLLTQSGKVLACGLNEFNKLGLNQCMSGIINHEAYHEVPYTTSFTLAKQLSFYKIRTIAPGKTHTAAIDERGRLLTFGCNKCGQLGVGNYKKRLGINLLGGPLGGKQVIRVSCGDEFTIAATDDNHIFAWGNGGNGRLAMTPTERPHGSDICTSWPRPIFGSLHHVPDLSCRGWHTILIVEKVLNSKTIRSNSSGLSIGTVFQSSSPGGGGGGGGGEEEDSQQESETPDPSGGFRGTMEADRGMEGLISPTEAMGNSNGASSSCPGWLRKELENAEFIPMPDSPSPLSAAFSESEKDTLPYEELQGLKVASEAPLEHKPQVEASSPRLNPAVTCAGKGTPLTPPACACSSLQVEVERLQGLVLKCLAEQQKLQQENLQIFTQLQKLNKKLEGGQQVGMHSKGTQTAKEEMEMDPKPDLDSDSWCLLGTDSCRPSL
# Chain of Serine/threonine-protein kinase Nek6 (Homo sapiens) (Q9HC98 whole entry): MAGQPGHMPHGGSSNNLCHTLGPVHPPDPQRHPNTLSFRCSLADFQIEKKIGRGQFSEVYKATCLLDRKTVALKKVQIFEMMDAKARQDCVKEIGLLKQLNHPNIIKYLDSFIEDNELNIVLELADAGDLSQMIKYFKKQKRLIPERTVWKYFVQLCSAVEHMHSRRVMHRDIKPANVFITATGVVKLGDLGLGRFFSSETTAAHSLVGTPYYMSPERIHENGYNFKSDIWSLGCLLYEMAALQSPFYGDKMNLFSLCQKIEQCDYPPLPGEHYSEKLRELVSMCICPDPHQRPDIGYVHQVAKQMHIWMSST
# Chain of Serine/threonine-protein kinase Nek7 (Homo sapiens) (Q8TDX7 whole entry, looked up): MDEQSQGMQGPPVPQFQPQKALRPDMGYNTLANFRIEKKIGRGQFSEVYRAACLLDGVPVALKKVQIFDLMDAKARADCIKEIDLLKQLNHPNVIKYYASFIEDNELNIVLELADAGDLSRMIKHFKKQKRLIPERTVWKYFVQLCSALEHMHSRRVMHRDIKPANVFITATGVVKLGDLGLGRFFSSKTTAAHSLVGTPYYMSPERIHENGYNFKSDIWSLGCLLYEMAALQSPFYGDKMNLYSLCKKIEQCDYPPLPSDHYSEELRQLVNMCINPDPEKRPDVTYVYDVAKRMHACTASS
# Chain of Casein kinase II subunit alpha (Homo sapiens) (P68400 whole entry, looked up): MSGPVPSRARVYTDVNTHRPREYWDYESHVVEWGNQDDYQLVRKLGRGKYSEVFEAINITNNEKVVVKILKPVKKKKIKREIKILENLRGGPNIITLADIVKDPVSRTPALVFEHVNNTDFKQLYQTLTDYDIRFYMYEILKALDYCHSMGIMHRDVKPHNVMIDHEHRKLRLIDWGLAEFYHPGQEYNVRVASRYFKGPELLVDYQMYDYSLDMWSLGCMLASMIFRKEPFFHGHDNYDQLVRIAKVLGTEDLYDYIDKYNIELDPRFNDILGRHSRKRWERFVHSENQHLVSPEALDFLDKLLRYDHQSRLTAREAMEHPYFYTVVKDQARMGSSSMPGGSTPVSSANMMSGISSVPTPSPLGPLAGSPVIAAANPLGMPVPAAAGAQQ
# Chain of Sphingosine kinase 1 (Homo sapiens) (Q9NYA1 whole entry): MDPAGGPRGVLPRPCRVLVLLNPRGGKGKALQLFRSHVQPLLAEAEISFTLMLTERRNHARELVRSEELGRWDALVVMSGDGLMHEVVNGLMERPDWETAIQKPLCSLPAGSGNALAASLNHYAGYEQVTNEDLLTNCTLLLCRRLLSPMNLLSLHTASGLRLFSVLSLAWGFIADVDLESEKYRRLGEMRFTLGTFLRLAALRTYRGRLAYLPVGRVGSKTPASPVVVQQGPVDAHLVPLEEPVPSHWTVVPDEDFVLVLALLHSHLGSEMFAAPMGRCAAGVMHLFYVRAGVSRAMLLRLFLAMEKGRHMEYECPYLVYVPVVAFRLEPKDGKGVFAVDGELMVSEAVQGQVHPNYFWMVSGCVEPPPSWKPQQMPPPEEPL
structure (smiles),measurement,setting,value
CNC(=O)c1cncc(/C=C/c2c(Cl)cccc2Cl)c1,inhibition,[1],-1.49%
same,inhibition,[2],0.89%
same,inhibition,[3],-2.09%
same,inhibition,[4],16.9%
same,inhibition,[5],14.9%
same,inhibition,[6],1.91%
same,inhibition,[7],0.72%
same,inhibition,[8],7.67%
same,inhibition,[9],11.4%
same,inhibition,[10],5.94%
same,inhibition,[11],6.17%
same,inhibition,[12],2.78%
same,inhibition,[13],1.83%
same,inhibition,[14],4.53%
same,inhibition,[15],3.38%
same,inhibition,[16],1.11%
same,inhibition,[17],4.76%
same,inhibition,[18],4.23%
same,inhibition,[19],9.84%
same,inhibition,[20],5.43%
